From PubChem BioAssay AID1159580 (chemical genetic matrix, 2015)
Out of some 5,500 compounds screened, about 2,000 (36%) were called active. Not shown: some 18% with an inconclusive outcome. Rule as the data show it: active = normalized growth mostly below about 0.91 (no sharp cut-off); inconclusive = no clear call, values can overlap the other calls; inactive = mostly above about 0.92. The list shows a part of the results.

Assay: chemical genetic growth profiling, strain panel (AID 1159580);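 also: tested at 20 µM; growth read once vehicle control cultures reached saturation at 30 °C; 1 = growth at the plate median or of vehicle wells; lower values mean less growth of the strain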
Details: growth OD

Measured: normalized growth

OCc1ccccc1O
inactive: S. cerevisiae deletion strains, locus YKL068W, hits give low values 0.994 | S. cerevisiae deletion strains, locus YKL085W, strain MDH1 (second series), hits give low values 0.992 | S. cerevisiae deletion strains, locus YKL085W, strain MDH1, hits give low values 0.992 | S. cerevisiae deletion strains, locus YKL160W, strain elf1, hits give low values 1.04 | S. cerevisiae deletion strains, locus YKL190W, strain CNB1, hits give low values 1.01 | S. cerevisiae deletion strains, locus YKR001C, strain vps1, hits give low values 0.989 | S. cerevisiae deletion strains, locus YKR026C, strain gcn3, hits give low values 1.02 | S. cerevisiae deletion strains, locus YKR091W, strain srl3, hits give low values 1.01 | S. cerevisiae deletion strains, locus YLL001W, strain dnm1, hits give low values 1.01 | S. cerevisiae deletion strains, locus YLL026W, hits give low values 1 | S. cerevisiae deletion strains, locus YLL041C, strain sdh2, hits give low values 1.01 | S. cerevisiae deletion strains, locus YLR027C, strain aat2, hits give low values 1.02 | S. cerevisiae deletion strains, locus YLR039C, strain RIC1, hits give low values 0.988 | S. cerevisiae deletion strains, locus YLR058C, strain SHM2, hits give low values 1.02 | S. cerevisiae deletion strains, locus YLR102C, strain apc9, hits give low values 0.981 | S. cerevisiae deletion strains, locus YLR113W, strain HOG1, hits give low values 1.03 | S. cerevisiae deletion strains, locus YLR221C, strain rsa3, hits give low values 1.02 | S. cerevisiae deletion strains, locus YLR258W, strain gsy2, hits give low values 1.02 | S. cerevisiae deletion strains, locus YLR262C, strain YPT6 (second series), hits give low values 1.06 | S. cerevisiae deletion strains, locus YLR262C, strain YPT6, hits give low values 1.04 | S. cerevisiae deletion strains, locus YLR268W, strain sec22, hits give low values 0.969 | S. cerevisiae deletion strains, locus YLR320W, strain mms22, hits give low values 1.02 | S. cerevisiae deletion strains, locus YLR330W, strain CHS5, hits give low values 1.01 | S. cerevisiae deletion strains, locus YLR342W, strain FKS1 (second series), hits give low values 1.01 | S. cerevisiae deletion strains, locus YLR342W, strain FKS1, hits give low values 1.03 | S. cerevisiae deletion strains, locus YLR357W, strain rsc2, hits give low values 1.08 | S. cerevisiae deletion strains, locus YLR370C, strain arc18, hits give low values 1.01 | S. cerevisiae deletion strains, locus YLR371W, strain rom2, hits give low values 0.989 | S. cerevisiae deletion strains, locus YLR384C, strain iki3, hits give low values 1.01 | S. cerevisiae deletion strains, locus YLR418C, strain cdc73, hits give low values 0.962 | S. cerevisiae deletion strains, locus YML016C, strain PPZ1, hits give low values 1.02 | S. cerevisiae deletion strains, locus YML032C, strain rad52, hits give low values 0.979 | S. cerevisiae deletion strains, locus YML120C, strain ndi1, hits give low values 1.01 | S. cerevisiae deletion strains, locus YML124C, strain tub3, hits give low values 0.997 | S. cerevisiae deletion strains, locus YMR058W, strain fet3, hits give low values 1.02 | S. cerevisiae deletion strains, locus YMR078C, strain ctf18, hits give low values 0.993 | S. cerevisiae deletion strains, locus YMR125W, strain sto1, hits give low values 1.01 | S. cerevisiae deletion strains, locus YMR129W, hits give low values 1.03 | S. cerevisiae deletion strains, locus YMR205C, strain PFK2, hits give low values 1.03 | S. cerevisiae deletion strains, locus YMR223W, strain ubp8, hits give low values 0.994 | S. cerevisiae deletion strains, locus YMR231W, strain pep5, hits give low values 1.01 | S. cerevisiae deletion strains, locus YMR263W, strain SAP30, hits give low values 1.02 | S. cerevisiae deletion strains, locus YMR307W, strain GAS1, hits give low values 1.01 | S. cerevisiae deletion strains, locus YNL067W, strain RPL9B, hits give low values 1.01 | S. cerevisiae deletion strains, locus YNL071W, strain lat1, hits give low values 1.04 | S. cerevisiae deletion strains, locus YNL128W, strain TEP1, hits give low values 1.02 | S. cerevisiae deletion strains, locus YNL153C, strain GIM3, hits give low values 1.01 | S. cerevisiae deletion strains, locus YNL183C, strain NPR1, hits give low values 1 | S. cerevisiae deletion strains, locus YNL209W, strain ssb2, hits give low values 1.02 | S. cerevisiae deletion strains, locus YNL233W, strain BNI4, hits give low values 1.01 | S. cerevisiae deletion strains, locus YNL248C, strain rpa49, hits give low values 1.04 | S. cerevisiae deletion strains, locus YNL250W, strain rad50, hits give low values 0.986 | S. cerevisiae deletion strains, locus YNL271C, strain bni1, hits give low values 0.98 | S. cerevisiae deletion strains, locus YNL298W, strain CLA4, hits give low values 0.981 | S. cerevisiae deletion strains, locus YNL307C, strain MCK1, hits give low values 0.989 | S. cerevisiae deletion strains, locus YNL322C, strain KRE1 (second series), hits give low values 1.03 | S. cerevisiae deletion strains, locus YNL322C, strain KRE1, hits give low values 1.01 | S. cerevisiae deletion strains, locus YNR049C, strain mso1, hits give low values 1.02 | S. cerevisiae deletion strains, locus YNR052C, strain pop2, hits give low values 0.989 | S. cerevisiae deletion strains, locus YOL006C, strain TOP1, hits give low values 1.06 | S. cerevisiae deletion strains, locus YOL012C, strain htz1 0.829 | S. cerevisiae deletion strains, locus YOL147C, strain pex11, hits give low values 0.985 | S. cerevisiae deletion strains, locus YOR001W, strain rrp6, hits give low values 1.03 | S. cerevisiae deletion strains, locus YOR061W, strain CKA2, hits give low values 1.02 | S. cerevisiae deletion strains, locus YOR069W, strain VPS5, hits give low values 1.01 | S. cerevisiae deletion strains, locus YOR070C, strain gyp1, hits give low values 1.03 | S. cerevisiae deletion strains, locus YOR080W, strain dia2, hits give low values 1.02 | S. cerevisiae deletion strains, locus YOR083W, strain WHI5, hits give low values 1.02 | S. cerevisiae deletion strains, locus YOR106W, strain vam3, hits give low values 1.01 | S. cerevisiae deletion strains, locus YOR136W, strain idh2, hits give low values 0.992 | S. cerevisiae deletion strains, locus YOR144C, strain elg1, hits give low values 0.991 | S. cerevisiae deletion strains, locus YOR184W, strain ser1, hits give low values 0.984 | S. cerevisiae deletion strains, locus YOR231W, strain MKK1, hits give low values 1.03 | S. cerevisiae deletion strains, locus YOR265W, strain rbl2, hits give low values 1 | S. cerevisiae deletion strains, locus YOR270C, strain vph1, hits give low values 1.03 | S. cerevisiae deletion strains, locus YOR290C, strain snf2, hits give low values 1.01 | S. cerevisiae deletion strains, locus YOR316C, strain cot1, hits give low values 0.996 | S. cerevisiae deletion strains, locus YPL051W, strain arl3, hits give low values 1.03 | S. cerevisiae deletion strains, locus YPL078C, strain atp4, hits give low values 1.02 | S. cerevisiae deletion strains, locus YPL106C, strain sse1, hits give low values 1.07 | S. cerevisiae deletion strains, locus YPL240C, strain hsp82, hits give low values 1.01 | S. cerevisiae deletion strains, locus YPL241C, strain CIN2, hits give low values 1.01 | S. cerevisiae deletion strains, locus YPL256C, strain CLN2, hits give low values 1.07 | S. cerevisiae deletion strains, locus YPR119W, strain clb2, hits give low values 0.986 | S. cerevisiae deletion strains, locus YPR141C, strain kar3, hits give low values 0.992 | S. cerevisiae deletion strains, locus YPR163C, strain tif3, hits give low values 0.994 | S. cerevisiae deletion strains, locus YPR167C, strain met16, hits give low values 0.989 | S. cerevisiae deletion strains, strain wtn01, hits give low values 0.973 | S. cerevisiae strains, strain wild type, hits give low values 1.01
